Source: PubChem BioAssay (NCI)
About 83,000 compounds went through this panel and 20% of them were active in at least one assay; those are over-represented in the sample as a whole.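 Values shown are percent growth following 48 h exposure of cells in 96-well plates to a single concentration of compound; below 10 was considered active.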 Active and inactive are the calls of the source.

Experiments:
Assay in all cases: NCI-60 one-dose screen, 48 h (100 = growth as untreated, 0 = no growth, -100 = all killed)
Settings in all cases: 10 µM unless noted
[1] = system: HCT-15 colon
[2] = system: HT29 colon
[3] = system: SNB-75 CNS
[4] = system: U251 CNS
[5] = system: PC-3 prostate
[6] = system: SK-MEL-5 melanoma
[7] = system: UACC-62 melanoma
[8] = system: LOX IMVI melanoma
[9] = system: SK-MEL-28 melanoma
[10] = system: SN12C renal
[11] = system: UO-31 renal
[12] = system: TK-10 renal
[13] = system: ACHN renal
[14] = system: CAKI-1 renal
[15] = system: A498 renal
[16] = system: CCRF-CEM leukemia
[17] = system: MOLT-4 leukemia
[18] = system: SK-MEL-2 melanoma
[19] = system: EKVX NSCLC
[20] = system: SNB-19 CNS

Measured: growth

CCNCCNc1cc(C2CCCC2)c(C#N)c2nc3ccccc3n12
inactive: [1] 26.8% | [5] 39.6% | [10] 46.3% | [14] 39.5% | [15] 75.4%
active: [2] -9.9% | [3] -33.3% | [4] -19.1% | [6] -56.7% | [7] -81.4% | [8] -79% | [9] -63.8% | [11] -74.9% | [12] -24.7% | [13] -34.7% | [16] -8.07% | [17] -17.9%

COc1ccc(/C=C2\COc3ccc(O)c(O)c3C2=O)c(OC)c1
inactive: [1] 16.8% | [2] 73.6% | [3] 57.7% | [4] 44.4% | [5] 49.6% | [7] 47.8% | [8] 30.7% | [9] 76.4% | [18] 90.7% | [19] 85.3% | [10] 33% | [11] 34.5% | [12] 22.5% | [13] 56.2% | [14] 36.6% | [15] 114%
active: [16] 4.18% | [17] 7.29%

NC(N)=N/N=C(/c1ccccc1)c1ccccc1F
inactive: [1] 22% | [20] 30.9% | [4] 24.2% | [5] 14.1% | [6] 15.8% | [7] 20.2% | [8] 46.3% | [9] 63.4% | [18] 70.5% | [19] 60% | [10] 37.1% | [11] 44% | [12] 64.9% | [13] 41% | [14] 35.7% | [15] 44.9% | [17] 22.4%
active: [2] 8.59% | [16] -2.22%

N#Cc1c(NC(=O)c2ccccc2I)sc2c1CCCC2
inactive: [1] 21.5% | [2] 17.4% | [3] 16.7% | [4] 29.7% | [5] 47.1% | [6] 19.2% | [7] 38% | [8] 36.8% | [9] 64.1% | [19] 48.5% | [10] 53.5% | [11] 58.1% | [13] 50.9% | [14] 45% | [16] 23.7% | [17] 34.9%

CCN(CC)CCOC(=O)Nc1ccccc1Cl
inactive: [1] 102% | [2] 80.4% | [3] 108% | [4] 99.3% | [5] 71.7% | [6] 105% | [7] 99.2% | [8] 101% | [9] 108% | [18] 88.3% | [19] 106% | [10] 103% | [11] 80.4% | [12] 86.1% | [15] 114% | [16] 75.7% | [17] 94.7%

Cc1nc(Nc2ccc(NC(=S)Nc3ccccc3)cc2)c2ccccc2n1
inactive: [1] 101% | [2] 107% | [3] 104% | [4] 101% | [5] 99.2% | [7] 95.1% | [8] 97.9% | [9] 108% | [18] 111% | [19] 95.6% | [10] 101% | [11] 85.7% | [12] 131% | [13] 102% | [14] 91.3% | [16] 93.1% | [17] 85.6%

C=C(CNCCc1ccc(O)cc1)[C@@H]1CC[C@]2(COC3CCCCO3)CC[C@]3(C)[C@H](CC[C@@H]4[C@@]5(C)CCC(NCCO)C(C)(C)[C@@H]5CC[C@]43C)[C@@H]12 (stereo partly specified)
active: [1] -93.5% | [2] -90.3% | [3] -17.6% | [4] -95% | [5] -92.6% | [6] -95.4% | [7] -85.9% | [9] -94.4% | [18] -81.3% | [19] -77.5% | [10] -92.2% | [11] -97.3% | [12] -89.7% | [13] -99.2% | [14] -92.1% | [15] -1.47% | [16] -51.1%

CN(C)c1ccc2cc(-c3ccccc3F)c(N)nc2c1
active: [2] 1.79% | [6] -18.8% | [15] -7.09%
inactive: [1] 37.4% | [3] 11.3% | [4] 16.8% | [5] 31.6% | [7] 40.2% | [8] 33.4% | [9] 58% | [19] 31.1% | [10] 54.9% | [11] 34% | [12] 34.6% | [13] 41.2% | [14] 37.5% | [16] 45.7% | [17] 35.1%

COc1ccc(-c2nc3ncccn3c2/C=C/C(=O)c2cc(OC)c(OC)c(OC)c2)cc1
inactive: [20] 10.9% | [5] 19% | [10] 15.7% | [11] 17% | [12] 15.5% | [13] 20.4%
active: [1] 9.73% | [2] 6.11% | [4] -16.8% | [6] -83.2% | [7] -17% | [8] 0.0444% | [9] -47.4% | [18] 0.675% | [19] 1.1% | [14] -3.66% | [15] -20.5% | [16] 1.32% | [17] 4.3%

CCn1c(Sc2nnc(NC(=O)CSC(=S)N3CCCCC3)s2)nc2c1c(=O)n(C)c(=O)n2C
inactive: [1] 49% | [2] 41.3% | [3] 88.7% | [4] 96.2% | [5] 79.2% | [6] 85.4% | [7] 60.8% | [8] 81.5% | [9] 78.1% | [19] 88.5% | [10] 96.6% | [11] 79.8% | [12] 95.8% | [13] 77.5% | [14] 47.7% | [16] 84.7% | [17] 97.6%

O=C1Nc2ccccc2/C1=N/N=C/c1ccsc1
inactive: [1] 98% | [2] 112% | [3] 87.8% | [4] 104% | [5] 107% | [6] 101% | [7] 93% | [8] 95.1% | [9] 110% | [18] 107% | [19] 90.9% | [10] 95.3% | [11] 74.8% | [12] 137% | [13] 102% | [14] 92% | [16] 101% | [17] 103%

C#CC[C@H](N)C(=O)O
inactive: [1] 100% [20 µM] | [2] 98.7% [20 µM] | [3] 68% [20 µM] | [4] 100% [20 µM] | [5] 102% [20 µM] | [6] 102% [20 µM] | [7] 95.4% [20 µM] | [8] 94.7% [20 µM] | [9] 110% [20 µM] | [18] 110% [20 µM] | [19] 106% [20 µM] | [10] 98.2% [20 µM] | [11] 86.1% [20 µM] | [12] 87.7% [20 µM] | [13] 107% [20 µM] | [14] 91.1% [20 µM] | [15] 105% [20 µM] | [16] 98.6% [20 µM] | [17] 102% [20 µM]

CCCN1CCN(c2ccc3nc(-c4ccc5nc(-c6ccc(OCC)c(OCC)c6)[nH]c5c4)[nH]c3c2)CC1
inactive: [11] 47.2%
active: [1] 5.97% | [2] -31.3% | [3] -77.9% | [4] -71.9% | [5] -40.6% | [6] -93.9% | [7] -85% | [8] -84.3% | [9] -86.6% | [18] -73.9% | [19] -3.15% | [10] -37.5% | [12] -0.902% | [13] -28.9% | [14] -18.9% | [16] 5.88% | [17] 3.28%

COc1cc2oc3cc(C)oc(=O)c3c2cc1OC
inactive: [1] 91.9% | [2] 91.5% | [20] 86.8% | [4] 102% | [5] 98.4% | [6] 95.1% | [7] 90.9% | [8] 103% | [9] 115% | [18] 97.2% | [19] 102% | [10] 92.8% | [11] 82.7% | [12] 96.7% | [13] 94% | [14] 86.4% | [15] 86.3% | [16] 112% | [17] 95%

CN(CCCCCCCCNc1ccnc2ccccc12)Cc1ccc(-c2ccc(-c3ccc(C#N)cc3)s2)cc1
inactive: [3] 42.5%
active: [1] -82.1% | [2] -55.1% | [4] -73.7% | [5] -63.7% | [6] -100% | [7] -37.4% | [8] -96.2% | [9] -84.1% | [19] -14.3% | [10] -78% | [11] -92.4% | [12] -50.1% | [13] -93.6% | [14] -86.5% | [16] -11.3% | [17] -32.9%

Cc1ccc(S(=O)(=O)N(CC[C@@H]2C[C@H]2c2cc3ccccc3o2)C(=O)NC2CCCCC2)cc1
inactive: [1] 92.3% | [2] 90.8% | [3] 102% | [4] 100% | [5] 95.6% | [6] 101% | [7] 78.4% | [8] 90.5% | [9] 95.7% | [18] 101% | [19] 101% | [10] 100% | [11] 75.9% | [12] 106% | [13] 96.9% | [14] 80.1% | [16] 118% | [17] 94.7%

C=C(CNCCc1ccc(O)cc1)[C@@H]1CC[C@]2(COC3CCCCO3)CC[C@]3(C)[C@H](CC[C@@H]4[C@@]5(C)CCC(N)C(C)(C)[C@@H]5CC[C@]43C)[C@@H]12 (stereo partly specified)
active: [1] -93% | [2] -93.8% | [3] -88% | [4] -91.7% | [5] -91% | [6] -97.9% | [7] -87% | [9] -94.9% | [18] -82.9% | [19] -74.6% | [10] -85.2% | [11] -96.8% | [12] -90.7% | [13] -99% | [14] -91.8% | [15] -98.7% | [16] -64.1%
